The campaign covered roughly 1,300 compounds. About 460 (35%) were called active. Another 39% or so got no clear call; they are omitted. The call rests on the fitted dose curve; in most records, active means well fitted inhibition curve with a large enough effect; inconclusive means small, poorly fitted or top-dose-only effect; inactive means flat fitted curve, though single readings scatter. The list shows a part of the results. Some compounds were tested as several samples or in several runs, with calls that do not always agree.
Potency means the concentration at half of the fitted maximal effect.

The experiment deals with Protein phosphatase EYA2 (Homo sapiens) (UniProt O00167). Put plainly: qHTS for Inhibitors of the Phosphatase Activity of Eya2: Confirmatory Assay for Cherry-picked Compounds. Further: nearly all actives have a fitted effect of over 65% in size. Particulars: purified EYA2 phosphatase activity, qHTS confirmation; series mostly up to 46.1 µM. From the text: The Eya protein family is an essential co-activator of the Six1 transcription factor. Six1 is a developmental gene that is abnormally re-expressed in a large percentage of breast cancers. This over-expression plays a causal role in the initiation and metastatic development of breast cancers. The Eya family of protein is also found to contain a unique HAD phosphatase domain with protein tyrosine phosphatase activity which can potentially play a role in Six1-mediated breast tumorigenesis. Recently, Eya2 is found to dephosphorylate the histone variant H2AX and direct cells towards DNA repair instead of apoptosis in the event of DNA damage.
Sequence of Protein phosphatase EYA2 (Homo sapiens) (O00167 whole entry, looked up, the tested form may be a part): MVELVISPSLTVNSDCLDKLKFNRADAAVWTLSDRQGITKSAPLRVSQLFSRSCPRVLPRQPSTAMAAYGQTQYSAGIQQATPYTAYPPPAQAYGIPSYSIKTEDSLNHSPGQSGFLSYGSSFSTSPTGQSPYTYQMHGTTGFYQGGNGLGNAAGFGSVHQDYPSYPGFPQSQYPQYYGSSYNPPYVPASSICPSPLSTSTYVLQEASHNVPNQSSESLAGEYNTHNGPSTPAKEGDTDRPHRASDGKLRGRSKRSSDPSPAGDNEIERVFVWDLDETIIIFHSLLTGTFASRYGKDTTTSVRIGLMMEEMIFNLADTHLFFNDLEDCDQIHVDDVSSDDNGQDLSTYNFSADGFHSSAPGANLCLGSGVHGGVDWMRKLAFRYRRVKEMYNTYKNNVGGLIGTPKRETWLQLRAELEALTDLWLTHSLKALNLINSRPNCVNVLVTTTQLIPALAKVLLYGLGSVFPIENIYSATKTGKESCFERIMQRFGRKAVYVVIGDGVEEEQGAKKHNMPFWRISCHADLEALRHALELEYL
A 1536 well format, fluorescence based qHTS assay was developed and used to target the phosphatase activity of Eya2 (AID 488837). Inhibitors found against Eya2 could serve as potential therapeutic tools to inhibit Six1-mediated breast tumorigenesis and to increase the efficiency of radiation and certain chemo therapy. This assay assessed the activity of the primary screen cherry-picked compounds against Eya2. Inhibition is the desired outcome for this assay.
NIH Chemical Genomics Center [NCGC]
NIH Molecular Libraries Probe Centers Network [MLPCN]
Assay Submitter (PI): Rui Zhao, University of Colorado Denver
Eya2 enzyme and 3-O-methyl-fluorescein phosphate (OMFP) substrate working solutions were reconstituted in the buffer reagent consist of 50 mM HEPES pH 7.5, 50 mM NaCl, […], 0.05% BSA and 1 mM DTT. One and a half microliter of 0.2 uM Eya2 working solution was dispensed in a 1536 well Greiner plate (black, medium bind). Twenty-three nanoliter of test compounds and control compound EGTA was transferred to the assay plate using the Kalypsys robotic system equipped with a 1536 pin head. The plate was incubated at room temperature for 10 minutes. One and a half microliter of the 50 uM the OMFP substrate was then dispensed to the assay plate and incubated at room temperature for additional 10 min. The fluorescence signal was read using the PerkinElmer ViewLux plate reader using a 485 nm excitation and 525 nm emission filters. The data was normalized to the positive control for maximum inhibition and DMSO treated wells as negative control.
`N[C@@H](Cc1cc(I)c(O)c(I)c1)C(=O)O`: the Potency was 9.53 µM (active).

As to `COC(=O)C1=C(c2ccc(F)cc2OCc2ccccc2)C[C@@H]2CC[C@H]1N2C(=O)NCc1ccc(N(C)C)cc1`, the Potency was 8.49 µM (active). As to `O=C(O)c1cc[c]([Sb](=[O])([OH])[OH])cc1[N+](=O)[O-]`, the Potency was 2.69 µM (active). Regarding `Cc1c(N=Nc2c(O)[nH]c(=O)[nH]c2=O)c(=O)n(-c2ccccc2)n1C`, the Potency is 2.13 µM (active).

`CN(C)S(=O)(=O)c1ccc(C(=O)NNc2nc(-c3ccccc3)c3cc(Br)ccc3n2)cc1`: the Potency was 8.49 µM (active). `CCOC(=O)c1cc2c(cn1)[C@@H](CCO)NC2`: the Potency result was “inactive”. Next, `COC(=O)C1=C(c2cccc(OCc3ccccc3)c2)C[C@@H]2CC[C@H]1N2C(=O)NCCCc1ccccc1`: “inactive”; `COc1ccccc1N1CCN(CCc2c[nH]c3cc4c(cc23)OCO4)CC1`: 19 µM (active); `CN(C)c1ccc(N=Nc2ccccc2)cc1`: 5.36 µM (active).

Regarding `CNc1ccc2nc3ccccc3[n+](C)c2c1`, the Potency was 16.9 µM (active). Next, `Cc1nc2ccccc2c(=O)n1-c1ccc(Cl)cc1[N+](=O)[O-]`: “inactive”. `O=C1NC(=O)N(c2ccc(Cl)cc2)C(=O)/C1=C\c1ccc(Sc2nc3ccccc3[nH]2)o1`: the Potency is 13.5 µM (active). Take `CN(C)c1ccc(C=C2C=CC=C2)cc1`: the Potency is 19 µM (active) and inactive. In the case of `COc1ccc(-c2cc(=NCCC(=O)O)c3cc(C)ccc3o2)cc1`, the Potency is 16.9 µM (active).

On to `O=C(O)CCCOc1ccc(Cl)cc1Cl`, for which the Potency result was “inactive”. Next, `O=[N+]([O-])c1cc(C(F)(F)F)c(Cl)c([N+](=O)[O-])c1Nc1ncc(C(F)(F)F)cc1Cl`: 21.3 µM (active).

As for `CC(N)[C@H](O)c1ccc(O)c(O)c1` (stereo not given in full), the Potency entry was “inactive”.

`C[C@H]1CCC[C@H](O)CCCCCc2cc(O)cc(O)c2C(=O)O1`: the Potency entry is “inactive”.

As to `Cc1ccc(N2C(=O)NC(=O)/C(=C/c3ccc(OC(=O)c4cccs4)cc3)C2=O)cc1`, the Potency is 12 µM (active). Next, `COC1C(O)C(C)OC(OC2C(Oc3cccc4c(O)c5c(=O)oc6ccc(C)c7c(=O)oc(c34)c5c67)OC(C)C(O)C2O)C1O` (stereo not given): “inactive”. `NC(Cc1cc(O)c(O)cc1O)C(=O)O` (stereo not given): the Potency was 2.39 µM (active). Take `O=C(Cc1ccccc1)c1ccccn1`: the Potency is 10.7 µM (active).

As to `C=C1C(=O)O[C@@H]2C[C@@H](C)[C@@H]3C=CC(=O)[C@@]3(C)[C@@H](OC(=O)CC(=O)O[C@H]3[C@@H]4C(=C)C(=O)O[C@@H]4C[C@@H](C)[C@@H]4C=CC(=O)[C@]43C)[C@H]12`, the Potency was 10.7 µM (active). On to `O=C1NC(=S)N(c2ccccc2)C(=O)/C1=C/c1ccco1`, for which the Potency is 6.75 µM (active). In the case of `CCOC(=O)CCCc1cc[c]([Sb](=[O])([OH])[OH])cc1`, the Potency was 2.13 µM (active).

The values above are taken from PubChem BioAssay AID720540 (National Center for Advancing Translational Sciences (NCATS), 2013).
